TrxR1 substrate: substrates of rat thioredoxin reductase 1 | O89049 | purified TrxR1 substrate turnover, NADPH consumption readout | Potency, µM (top dose mostly 114 µM) | 390,000 compounds, 0.01% hits | AID 588456; further: nearly all actives have a fitted effect of over 50% in size
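Rat TrxR1, dispensed at 90 nM, was prereduced with 400 uM NADPH (final) for 5 min at ~22 deg C, then incubated with compound 15 min before 400 uM selenite. A first-read NADPH fluorescence drop versus no-compound background flagged substrates.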
GALK inhibitor: blocks human galactokinase activity; P51570; Purified GALK, Kinase-Glo residual ATP luminescence; Potency, µM (titrated, usually from 57.5 µM), hits mostly inhibitors; 270,000 compounds, 0.007% hits
Target sequence (P51570 whole entry, looked up): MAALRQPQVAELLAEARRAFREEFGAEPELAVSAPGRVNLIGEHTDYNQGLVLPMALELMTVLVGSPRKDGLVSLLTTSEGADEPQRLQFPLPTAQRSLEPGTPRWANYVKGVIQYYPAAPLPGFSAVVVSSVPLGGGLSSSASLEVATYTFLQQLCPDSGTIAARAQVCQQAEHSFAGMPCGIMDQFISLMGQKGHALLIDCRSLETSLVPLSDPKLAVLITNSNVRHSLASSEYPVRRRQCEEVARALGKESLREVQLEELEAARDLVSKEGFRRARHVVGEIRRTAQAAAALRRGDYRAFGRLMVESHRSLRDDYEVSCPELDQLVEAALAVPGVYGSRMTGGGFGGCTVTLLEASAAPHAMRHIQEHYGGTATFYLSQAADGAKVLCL
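Luminescence from leftover ATP (Ultra-Glo luciferase/luciferin) served as read-out after a 1 h room-temperature reaction of 5 nM GALK with 35 uM ATP and 100 uM galactose.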
Gal4-VP16 FLuc: counter-screen for ROR gamma inhibitors: Gal4-VP16 reporter. Drosophila S2 Gal4-VP16 UAS-luciferase, luminescence, 20 h. Potency, µM (titrated, usually from 53.6 µM), usual class: inhibitors. 310,000 compounds, 3.5% hits;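 further: Gal4-VP16 expression switched on by copper sulfate through the metallothionein promoter; nearly all actives have a fitted effect of over 50% in size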
Coupling enz: inhibits coupling enzyme system, counter-screen for aldolase hits. activity change, negative = inhibition, % at 58.2 µM, hits read low. AID 2472. 290,000 compounds, 0.67% hits. coupling enzyme system counterscreen, AmpLite Red fluorescence; in the data active means activity change below about -30%
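Coupling enzymes only (glyceraldehyde-3-phosphate) + compound, at 57.5 uM final, 10 min RT; add substrate/coupling/AmpLite Red mix, 20 min RT; fluorescence ex 525/em 598 nm. Actives flag coupling-system interference.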
TrxR1 inh: rat TrxR1 inhibition; O89049; recombinant rTrxR1, NADPH fluorescence consumption, selenite substrate; Potency, µM (series often up to 114 µM), hits mostly inhibitors; 390,000 compounds, 1% hits; further: nearly all actives have a fitted effect of over 65% in size
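Rat TrxR1 (90 nM in the dispensed reagent) was pre-reduced with 400 uM NADPH for 5 min at room temperature, then incubated with compound for 15 min. After 400 uM selenite was added, NADPH fluorescence (Ex 340/Em 450 nm) was followed for 8 min.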
RORgamma inh: blocks mouse ROR gamma transcriptional activity. P51450. Drosophila S2 Gal4-RORgamma UAS-luciferase reporter, 20 h. Potency, µM (top dose mostly 53.6 µM), most hits filed as inhibitors. 310,000 compounds, 5.4% hits. AID 2551; further: nearly all actives have a fitted effect of over 60% in size
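In this cell-based reporter format, copper sulfate (700 uM final) drives Gal4–ROR gamma fusion expression from a metallothionein promoter in Drosophila Schneider cells; compounds preincubated 1 hr, reporter read after 20 hr at ambient temperature.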
Of the large screens only hits and unclear results are named; the others gave an inactive call. Shown are actives, neighbours in structure and some others; about 5.9% of the full set was active somewhere. Unless noted, the call rests on the fitted dose curve; in most records, active means well fitted curve in the direction sought with a large enough effect; inconclusive means small, poorly fitted or top-dose-only effect, or another doubt; inactive means no such curve, though single readings can be large; an effect the other way counts as inactive or inconclusive.

O=C(c1cc2sccc2n1Cc1ccccc1)N1CCN(c2nc3ccccc3s2)CC1	Gal4-VP16 FLuc 10µM
CCn1c(C)nc2cc(C(=O)N3N=C(CCOC)CC3(O)C(F)(F)F)ccc21 (stereo not given)	Gal4-VP16 FLuc 35µM, RORgamma inh inconclusive
COC(=O)c1ccc2c(c1)N(Cc1cc(C)ccc1C)C(=O)c1ccccc1S2(=O)=O	none (no result: GALK inhibitor, Gal4-VP16 FLuc, Coupling enz, RORgamma inh)
O=C(COC(=O)c1ccc(Cl)nc1)Nc1cc(S(=O)(=O)N2CCCCC2)ccc1Cl	none
CCCCCNC(=O)c1ccc(NS(=O)(=O)c2ccc3[nH]c(=O)[nH]c3c2)cc1	none (no result: Coupling enz)
CN(C)c1ccc(C(=O)N/N=C/c2cc(Br)cc(Br)c2O)cc1	Gal4-VP16 FLuc 5.6µM, RORgamma inh 2.8µM
COC(=O)C1=C(C)NC(=S)NC1/C=C/c1ccccc1 (stereo not given)	Gal4-VP16 FLuc 16µM, RORgamma inh 6.3µM
COC(=O)c1ccc(-c2noc(CN3CCCCC3c3nccn3C)n2)cc1 (stereo not given)	RORgamma inh 13µM
CCOC(=O)c1nnn(-c2nonc2-n2cccc2)c1CN1CCC(C)CC1	Gal4-VP16 FLuc inconclusive (no result: GALK inhibitor)
COc1ccccc1/C=C1\SC(=S)N(CCC(=O)Nc2cccc(O)c2)C1=O	none (no result: Gal4-VP16 FLuc, RORgamma inh)
O=C(COC(=O)c1cccnc1Cl)Nc1ccc(N2CCCCC2)cc1	none (no result: GALK inhibitor, Gal4-VP16 FLuc, Coupling enz, RORgamma inh)
Cc1cccc(N2CCN(C(=O)COc3cccc4c3OC(C)(C)C4)CC2)c1C	Gal4-VP16 FLuc 3.2µM, RORgamma inh inconclusive
CCOc1cc(-c2noc(N)c2C#N)cc(OCC)c1OCC	Gal4-VP16 FLuc inconclusive, TrxR1 inh inconclusive, RORgamma inh 11µM
CC(C)CC1NC(=O)C(CCCN)NC(=O)C(C(C)C)NC(=O)C2CCCN2C(=O)C(Cc2ccccc2)NC(=O)C(CC(C)C)NC(=O)C(CCCN)NC(=O)C(C(C)C)NC(=O)C2CCCN2C(=O)C(Cc2ccccc2)NC1=O (stereo not given)	Gal4-VP16 FLuc 0.28µM, RORgamma inh 0.089µM (no result: TrxR1 substrate, GALK inhibitor, TrxR1 inh)
Cc1nc(NCc2ccccc2)c2nc(-c3ccccc3)n(CCN3CCCCC3)c2n1	RORgamma inh 11.2µM (no result: TrxR1 substrate, GALK inhibitor, TrxR1 inh)
O=C(Nc1nncs1)C1COc2ccccc2O1 (stereo not given)	none
O=C(/C=C/c1ccc([N+](=O)[O-])s1)N1CCCCC1	Gal4-VP16 FLuc inconclusive, TrxR1 inh inconclusive, RORgamma inh 11.2µM
CCc1sc(C(=O)Nc2ncccc2C)cc1C	none
CC(=O)/C(=N\Nc1cccc(Cl)c1)Sc1cccc2cccnc12	Gal4-VP16 FLuc inconclusive, RORgamma inh 3.16µM
COc1ccc2nc(-n3c(O)c(C4=c5ccccc5=NC4=O)[nH]c3=S)sc2c1	Gal4-VP16 FLuc inconclusive, RORgamma inh 13µM
Cc1ccc(C2=NC3(CCCCCC3)NC2=S)cc1	Gal4-VP16 FLuc 2.2µM, RORgamma inh 1.4µM
O=C(CN1C(=O)/C(=C\c2cccc(Br)c2)Oc2ccccc21)NCCCN1CCOCC1	Gal4-VP16 FLuc inconclusive, RORgamma inh inconclusive
COc1cccc(N2C(=O)/C(=C\c3cccs3)NC2=S)c1	Gal4-VP16 FLuc inconclusive, RORgamma inh 10µM
CCOC(=O)N/N=C\c1ccc([N+](=O)[O-])o1	TrxR1 inh 7.1µM (no result: GALK inhibitor)
CCOc1ccc(N(C)S(=O)(=O)c2ccc3c(c2)CCCN3C(C)=O)cc1	none (no result: GALK inhibitor, Gal4-VP16 FLuc, Coupling enz, RORgamma inh)
COCCNC(=S)N/N=C/c1ccc(N2CCOCC2)cc1	Gal4-VP16 FLuc 20µM, RORgamma inh inconclusive
Cc1nc(NCc2ccccc2)c2nc(-c3ccccc3)n(C(C)CN(C)C)c2n1 (stereo not given)	RORgamma inh 11.2µM (no result: TrxR1 substrate, GALK inhibitor, TrxR1 inh)
COc1ccc(NC(=S)NC(=O)C2CCCCC2)cc1	none (no result: Coupling enz)
S=C(Nc1ccccn1)Nc1ccccc1Cl	none
CCN1CCN(c2cc(C)c3cc(NC(=S)N4CCN(c5ccccc5F)CC4)ccc3n2)CC1	Gal4-VP16 FLuc inconclusive, RORgamma inh 12.6µM
COc1cccc(C2NC(c3cccc(OC)c3O)C(C)C(=O)C2C)c1O (stereo not given)	Gal4-VP16 FLuc 4.5µM, RORgamma inh 3.2µM
O=C(Nc1nnc(-c2ccc(Cl)cc2)o1)NC1CCCCC1	Gal4-VP16 FLuc 3.5µM, RORgamma inh inconclusive
CCCCNc1nc(NC)nc(Cl)c1SC	none
Cc1ccc2c(c1)C1C=CCC1C(C(=O)O)N2 (stereo not given)	none (no result: TrxR1 substrate, GALK inhibitor, TrxR1 inh)
CC(=O)N1[C@H](Cc2ccccc2)C=C[C@]1(C)C(=O)NCc1ccccn1	none (no result: GALK inhibitor)
Oc1ccc(N=Nc2n[nH]c(-c3ccc(Cl)cc3)n2)cc1	none
O=C(O)CCC(=O)c1ccc2ccc3cccc4ccc1c2c34	Gal4-VP16 FLuc 10µM, RORgamma inh 11.2µM (no result: TrxR1 substrate, TrxR1 inh)

From PubChem BioAssay
